# Assay results taken from the supplement of paper PMC10849652.
# Of roughly 7,900 targets only a part is listed; those with a hit were picked by preference. About 0.6% of all pairs of compound and target were hits.
# Compound: CS(=O)(=O)N1CCN(Cc2cc3nc(-c4cccc5[nH]ncc45)nc(N4CCOCC4)c3s2)CC1 [pictilisib]
# Test: log2 fold change, soluble protein after heating vs DMSO (PISA); higher = thermal stabilisation; K562 cells, 10 uM, 30 min; active = over 0.2 and 3.5 SD of the protein, either way, in both replicates (recomputed)
# Procedure, shortened: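 Values are thermal stability changes relative to control samples and are taken from duplicates. They are stated as log2 fold changes. Before quantification by TMTpro 16plex LC-MS/MS with equalised channel sums, K562 cells at 2×10^6 cells/mL were treated with 10 μM compound for 30 min, heated in aliquots for 3 min across 48°C-58°C, pooled, extracted in PBS with 0.5% NP-40 at 4°C, and centrifuged at 21,000xg for 90 min to give the soluble supernatant.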
# Chain of UniProt Q53GQ0 (Q53GQ0 whole entry, looked up): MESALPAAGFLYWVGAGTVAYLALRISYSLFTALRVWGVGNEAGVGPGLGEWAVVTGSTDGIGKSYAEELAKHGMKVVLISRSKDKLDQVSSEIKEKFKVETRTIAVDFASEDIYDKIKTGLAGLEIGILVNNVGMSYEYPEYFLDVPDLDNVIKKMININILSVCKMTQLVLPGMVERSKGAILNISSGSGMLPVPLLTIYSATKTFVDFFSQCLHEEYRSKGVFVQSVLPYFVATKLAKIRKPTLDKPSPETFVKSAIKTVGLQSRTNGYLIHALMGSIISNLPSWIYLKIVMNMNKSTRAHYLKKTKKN
# Chain of UniProt O14929 (O14929 whole entry, looked up): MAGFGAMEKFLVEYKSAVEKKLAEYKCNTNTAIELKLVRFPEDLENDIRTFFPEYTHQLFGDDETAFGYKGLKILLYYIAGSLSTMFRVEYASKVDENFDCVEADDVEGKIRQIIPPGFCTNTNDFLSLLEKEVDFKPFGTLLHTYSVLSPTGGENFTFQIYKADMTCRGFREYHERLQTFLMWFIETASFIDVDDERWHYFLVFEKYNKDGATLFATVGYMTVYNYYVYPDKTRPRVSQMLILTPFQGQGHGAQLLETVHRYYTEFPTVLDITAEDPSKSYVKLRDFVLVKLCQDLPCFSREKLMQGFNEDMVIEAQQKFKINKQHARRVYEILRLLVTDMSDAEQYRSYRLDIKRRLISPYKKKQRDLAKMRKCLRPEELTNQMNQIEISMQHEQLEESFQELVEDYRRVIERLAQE
# Chain of UniProt O14893 (O14893 whole entry, looked up): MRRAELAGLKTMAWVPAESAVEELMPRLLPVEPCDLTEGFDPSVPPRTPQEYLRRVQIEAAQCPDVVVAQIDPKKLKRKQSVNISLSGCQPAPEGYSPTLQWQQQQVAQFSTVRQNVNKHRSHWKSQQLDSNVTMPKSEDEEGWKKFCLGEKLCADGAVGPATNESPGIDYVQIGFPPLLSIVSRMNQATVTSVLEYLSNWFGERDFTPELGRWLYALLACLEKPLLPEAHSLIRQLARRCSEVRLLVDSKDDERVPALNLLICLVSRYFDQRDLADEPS
# Chain of UniProt O94925 (O94925 whole entry, looked up): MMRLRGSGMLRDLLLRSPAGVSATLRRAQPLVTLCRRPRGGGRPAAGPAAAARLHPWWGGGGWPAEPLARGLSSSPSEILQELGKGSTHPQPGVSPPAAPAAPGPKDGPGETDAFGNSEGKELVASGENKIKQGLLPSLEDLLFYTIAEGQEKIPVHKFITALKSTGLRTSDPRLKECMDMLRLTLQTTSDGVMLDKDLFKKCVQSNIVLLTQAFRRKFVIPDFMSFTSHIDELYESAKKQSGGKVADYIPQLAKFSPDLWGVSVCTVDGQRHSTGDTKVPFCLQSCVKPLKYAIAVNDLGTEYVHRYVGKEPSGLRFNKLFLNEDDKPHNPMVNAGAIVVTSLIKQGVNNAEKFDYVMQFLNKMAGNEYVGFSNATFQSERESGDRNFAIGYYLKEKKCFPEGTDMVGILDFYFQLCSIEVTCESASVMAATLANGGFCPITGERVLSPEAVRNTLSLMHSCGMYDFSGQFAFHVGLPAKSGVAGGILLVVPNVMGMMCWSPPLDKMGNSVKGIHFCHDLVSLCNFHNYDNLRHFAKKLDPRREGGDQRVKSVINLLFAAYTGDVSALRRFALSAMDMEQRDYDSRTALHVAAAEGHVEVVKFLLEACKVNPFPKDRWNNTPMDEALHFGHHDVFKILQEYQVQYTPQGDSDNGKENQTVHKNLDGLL
# Chain of UniProt Q9Y680 (Q9Y680 whole entry, looked up): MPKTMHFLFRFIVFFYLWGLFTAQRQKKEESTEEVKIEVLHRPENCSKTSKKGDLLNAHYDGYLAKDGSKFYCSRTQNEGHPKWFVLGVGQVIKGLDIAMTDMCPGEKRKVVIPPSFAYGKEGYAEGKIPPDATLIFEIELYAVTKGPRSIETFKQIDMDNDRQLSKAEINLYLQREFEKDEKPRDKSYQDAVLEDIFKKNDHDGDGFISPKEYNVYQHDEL
# Chain of UniProt P31943 (P31943 whole entry, looked up): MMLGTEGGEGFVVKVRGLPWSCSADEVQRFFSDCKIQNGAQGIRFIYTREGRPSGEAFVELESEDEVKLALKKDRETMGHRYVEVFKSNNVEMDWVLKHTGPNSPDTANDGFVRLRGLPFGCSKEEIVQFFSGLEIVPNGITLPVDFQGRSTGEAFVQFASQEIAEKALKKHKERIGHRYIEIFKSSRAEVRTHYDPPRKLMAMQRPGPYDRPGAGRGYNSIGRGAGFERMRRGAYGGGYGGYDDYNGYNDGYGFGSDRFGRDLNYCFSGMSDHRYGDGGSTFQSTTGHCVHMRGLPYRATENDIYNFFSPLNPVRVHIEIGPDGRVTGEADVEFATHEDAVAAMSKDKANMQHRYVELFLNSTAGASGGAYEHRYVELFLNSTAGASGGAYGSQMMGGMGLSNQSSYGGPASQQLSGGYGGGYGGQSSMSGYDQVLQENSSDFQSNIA
# Chain of UniProt Q5JWF2 (Q5JWF2 whole entry, looked up): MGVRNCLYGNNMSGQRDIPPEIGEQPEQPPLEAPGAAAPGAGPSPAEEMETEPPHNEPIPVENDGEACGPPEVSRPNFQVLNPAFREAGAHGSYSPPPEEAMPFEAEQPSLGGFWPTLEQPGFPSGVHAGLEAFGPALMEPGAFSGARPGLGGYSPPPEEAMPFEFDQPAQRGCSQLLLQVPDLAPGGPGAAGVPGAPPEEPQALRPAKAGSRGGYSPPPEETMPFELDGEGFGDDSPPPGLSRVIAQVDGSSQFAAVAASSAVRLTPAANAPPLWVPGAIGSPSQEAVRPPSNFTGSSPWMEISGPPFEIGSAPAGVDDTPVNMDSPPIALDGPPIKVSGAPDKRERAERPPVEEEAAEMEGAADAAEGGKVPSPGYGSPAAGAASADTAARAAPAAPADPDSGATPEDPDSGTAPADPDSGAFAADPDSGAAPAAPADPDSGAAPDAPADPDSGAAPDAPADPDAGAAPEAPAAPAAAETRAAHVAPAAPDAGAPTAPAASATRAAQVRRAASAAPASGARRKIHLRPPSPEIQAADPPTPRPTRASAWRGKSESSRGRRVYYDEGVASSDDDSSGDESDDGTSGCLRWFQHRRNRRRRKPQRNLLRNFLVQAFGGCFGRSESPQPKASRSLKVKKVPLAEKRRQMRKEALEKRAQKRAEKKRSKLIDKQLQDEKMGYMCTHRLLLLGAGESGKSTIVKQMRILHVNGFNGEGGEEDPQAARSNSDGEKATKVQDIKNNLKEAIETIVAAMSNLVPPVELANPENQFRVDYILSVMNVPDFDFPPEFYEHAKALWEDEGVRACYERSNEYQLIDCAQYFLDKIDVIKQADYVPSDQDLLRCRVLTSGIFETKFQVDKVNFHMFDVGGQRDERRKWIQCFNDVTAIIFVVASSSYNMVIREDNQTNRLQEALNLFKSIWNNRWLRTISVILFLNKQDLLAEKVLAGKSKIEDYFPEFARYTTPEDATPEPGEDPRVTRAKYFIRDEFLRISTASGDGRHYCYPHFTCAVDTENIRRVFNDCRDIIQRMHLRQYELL
# Chain of UniProt P46976 (P46976 whole entry, looked up): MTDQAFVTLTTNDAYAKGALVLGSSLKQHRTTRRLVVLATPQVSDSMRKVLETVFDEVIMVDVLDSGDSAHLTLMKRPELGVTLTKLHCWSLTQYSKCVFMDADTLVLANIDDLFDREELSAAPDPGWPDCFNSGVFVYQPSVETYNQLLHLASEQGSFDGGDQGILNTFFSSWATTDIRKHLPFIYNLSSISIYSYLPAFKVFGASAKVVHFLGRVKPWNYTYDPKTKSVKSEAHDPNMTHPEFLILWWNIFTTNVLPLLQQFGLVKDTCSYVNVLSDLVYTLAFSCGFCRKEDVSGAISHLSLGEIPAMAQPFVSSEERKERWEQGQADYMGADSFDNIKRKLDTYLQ
# Chain of UniProt Q86YM7 (Q86YM7 whole entry, looked up): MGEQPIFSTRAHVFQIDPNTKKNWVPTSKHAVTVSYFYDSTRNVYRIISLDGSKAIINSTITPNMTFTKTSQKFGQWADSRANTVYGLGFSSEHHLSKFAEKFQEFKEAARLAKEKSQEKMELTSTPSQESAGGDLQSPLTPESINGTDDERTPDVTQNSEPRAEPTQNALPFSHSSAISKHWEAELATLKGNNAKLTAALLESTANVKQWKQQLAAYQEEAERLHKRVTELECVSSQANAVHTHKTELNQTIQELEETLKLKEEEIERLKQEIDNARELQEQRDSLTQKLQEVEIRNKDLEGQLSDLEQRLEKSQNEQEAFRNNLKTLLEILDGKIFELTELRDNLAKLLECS
# Chain of UniProt Q96HJ9 (Q96HJ9 whole entry, looked up): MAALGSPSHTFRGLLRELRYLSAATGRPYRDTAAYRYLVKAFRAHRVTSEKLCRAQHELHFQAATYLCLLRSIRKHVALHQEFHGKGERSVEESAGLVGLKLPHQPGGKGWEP
# Chain of UniProt P08236 (P08236 whole entry, looked up): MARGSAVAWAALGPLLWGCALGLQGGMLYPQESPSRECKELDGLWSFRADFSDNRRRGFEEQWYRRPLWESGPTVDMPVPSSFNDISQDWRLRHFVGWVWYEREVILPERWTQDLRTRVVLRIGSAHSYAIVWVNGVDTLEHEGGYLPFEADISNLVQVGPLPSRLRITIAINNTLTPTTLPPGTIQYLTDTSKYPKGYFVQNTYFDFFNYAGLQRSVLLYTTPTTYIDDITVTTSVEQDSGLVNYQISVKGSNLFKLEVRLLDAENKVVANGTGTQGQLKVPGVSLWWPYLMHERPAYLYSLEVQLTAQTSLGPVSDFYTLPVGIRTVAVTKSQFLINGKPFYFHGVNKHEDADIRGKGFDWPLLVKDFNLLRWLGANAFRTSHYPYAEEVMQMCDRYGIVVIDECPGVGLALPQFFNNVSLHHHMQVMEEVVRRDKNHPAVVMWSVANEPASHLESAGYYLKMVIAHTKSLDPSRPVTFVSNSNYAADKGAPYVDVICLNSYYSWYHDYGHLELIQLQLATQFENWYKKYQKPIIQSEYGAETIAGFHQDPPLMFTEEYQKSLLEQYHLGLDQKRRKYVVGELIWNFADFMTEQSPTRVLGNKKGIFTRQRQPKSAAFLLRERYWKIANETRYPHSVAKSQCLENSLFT
row,Target,log2 fold change
1,HECTD1 (UniProt Q9ULT8),0.02 (inactive)
2,FMC1 (UniProt Q96HJ9),0.024 (inactive)
3,GABARAPL2 (UniProt P60520),-0.059 (inactive)
4,HOMER1 (UniProt Q86YM7),-0.001 (inactive)
5,H2AZ1 (UniProt P0C0S5),-0.09 (inactive)
6,GOLGB1 isoform 2 (UniProt Q14789),0.066 (inactive)
7,GLCCI1 (UniProt Q86VQ1),-0.039 (inactive)
8,GUSB (UniProt P08236),0.098 (inactive)
9,H2AFX (UniProt P16104),-0.215 (inactive)
10,HSPA8 (UniProt E9PK54),-0.071 (inactive)
11,HBA1 (UniProt P69905),-0.088 (inactive)
12,FKBP7 (UniProt Q9Y680),-0.007 (inactive)
13,GYG1 (UniProt P46976),0.376 (active)
14,HNRNPH1 (UniProt P31943),-0.135 (inactive)
15,HBZ (UniProt P02008),-0.006 (inactive)
16,GALC (UniProt P54803),0.159 (inactive)
17,FUCA2 (UniProt Q9BTY2),0.011 (inactive)
18,GEMIN2 (UniProt O14893),0.016 (inactive)
19,FANCD2 isoform 1 (UniProt Q9BXW9),0.123 (inactive)
20,GNAS (UniProt Q5JWF2),0.051 (inactive)
21,HSD17B12 (UniProt Q53GQ0),0.102 (inactive)
22,HAT1 (UniProt O14929),-0.076 (inactive)
23,GLS (UniProt O94925),0.049 (inactive)
